Records with an inconclusive call do not appear. Entries that show only a call come without a potency. Calls of active or inactive are those of the source. The call rests on the fitted dose curve; in most records, active means well fitted activation curve with a large enough effect in the repeat runs; inconclusive means weak or mixed curves; inactive means flat fitted curve, though single readings scatter.
Assay: A CellTox Green Cytotoxicity Assay to monitor cytotoxicity in HEK293 cells - 40 hour (AID 1224871); further: nearly all actives have a fitted effect of over 45% in size
Details: CellTox Green fluorescence; series mostly up to 76.8 µM
Description: National Center for Advancing Translational Sciences [NCATS]
NIH Chemical Genomics Center [NCGC]
U.S. Environmental Protection Agency [EPA]
National Institutes of Environmental Health Sciences [NIEHS]
National Toxicology Program [NTP]
Cell-based models are critical for drug discovery. Determining the natural cytotoxic effects resulting from test compounds is an essential research activity. A CellTox Green Cytotoxicity Assay to monitor cytotoxicity in real time of continues cell culture during 40 hours of the compound treatment was used to screen Tox21 10K library compounds in Hek293 cells. CellTox Green Cytotoxicity Assay is a nonlytic, homogeneous, biofluorescent method to measure cytotoxicity in cell culture after experimental manipulation. The assay system uses a proprietary asymmetric cyanine dye that is excluded from viable cells but preferentially stains the dead cell's DNA. […] Viable cells produce no appreciable increases in fluorescence. Therefore, the fluorescence signal produced by the binding interaction with dead cell DNA is proportional to cytotoxicity.
The mixture of Hek293 cell suspension and reagents were dispensed at 600cells/6 ul/well in 1536-well tissue culture treated black solid bottom plates using a Multidrop dispenser. After the assay plates were incubated at a 37 C/5% CO2 incubator for 5 hours, 23 nL of compounds dissolved in DMSO, positive and negative controls was transferred to the assay plate by a pintool work station. The plates were incubated at 37 C for 40 hours. The fluorescence intensity were measured at 0h, 8h, 16h, 24h, 32h and 40h time points using ViewLux plate reader during compound treatment.
Potency means the concentration at half of the fitted maximal effect.

| SMILES | cytotoxicity increase | Potency |
| --- | --- | --- |
| CC1=CC[C@@H]2C[C@H]1C2(C)C | 2.52% [at 15.8 µM] (inactive) |  |
| CNc1c2c(nn1C)CCCC2 |  | inactive |
| CCN(Cc1cccc(S(=O)(=O)O)c1)c1ccc(C(=C2C=CC(=[N+](CC)Cc3cccc(S(=O)(=O)O)c3)C=C2)c2ccc(O)cc2S(=O)(=O)[O-])cc1 |  | inactive |
| COc1cc(NS(=O)(=O)c2ccc(N)cc2)nc(C)n1 |  | inactive |
| CC(C)(C)NCC(O)COc1cccc2c1C[C@H](O)[C@H](O)C2 (stereo not given in full) |  | inactive |
| CCN(CC)CCOc1ccccc1C(=O)CCc1ccccc1 |  | inactive |
| COc1cc(C(C)=O)ccc1OCCCN1CCC(c2noc3cc(F)ccc23)CC1 |  | inactive |
| O=C1OC[C@H](Cc2cccc(O)c2)[C@H]1Cc1cccc(O)c1 |  | inactive |
| CCCCC[C@H](O)/C=C/[C@H]1[C@H](O)CC(=O)[C@@H]1C/C=C\CCCC(=O)O |  | inactive |
| CC(=O)N[C@@H](Cc1ccc(O)cc1)C(=O)O |  | inactive |
| SCCc1cnccn1 |  | inactive |
| COc1cc(NC(C)CCCN)c2ncccc2c1 (stereo not given) |  | inactive |
| Cc1ccc(N(CCO)CCO)cc1 |  | inactive |
| CCN(CC)c1cccc(O)c1 |  | inactive |
| CC12CC3CC(C)(C1)CC(N)(C3)C2 |  | inactive |
| Cc1c(C2(c3cc(Br)c(O)c(Br)c3C)OS(=O)(=O)c3ccccc32)cc(Br)c(O)c1Br |  | inactive |
| CCCCCCOC(=O)CCCCC |  | inactive |
| O[C@@H](CNC[C@H](O)[C@H]1CCc2cc(F)ccc2O1)[C@@H]1CCc2cc(F)ccc2O1 |  | 26.8 µM (active) |
| O=C(O)CN1C(=O)c2cccc3cccc(c23)C1=O |  | inactive |
| Nc1nc(-c2ccc([N+](=O)[O-])cc2)cs1 |  | inactive |

| SMILES | cytotoxicity increase | Potency |
| --- | --- | --- |
| CC(C)Cc1ccc(CC(=O)O)cc1 |  | 15.1 µM (active) |
| Cc1cc(CCCOc2c(C)cc(-c3noc(C(F)(F)F)n3)cc2C)on1 |  | inactive |
| CCN(CC)CCOC(=O)C(c1ccccc1)c1ccccc1 |  | inactive |
| CC1C(C)(C)C2=C(C(=O)CCC2)C1(C)C (stereo not given) |  | inactive |
| O=C(/C=C/c1ccc([N+](=O)[O-])cc1)c1ccccc1 |  | 17.4 µM (active) |
| COC(CC(C)CCCC(C)(C)O)OC (stereo not given) |  | inactive |
| C=CCOC(=O)COCCC(C)C |  | inactive |
| NC(=O)c1ccccc1[N+](=O)[O-] |  | inactive |
| O=P(O)(O)Oc1ccccc1 |  | inactive |
| O=[N+]([O-])c1ccc2ncccc2c1 |  | inactive |
| COC(=O)C1=C(C)NC(C)=C(C(=O)OC(C)(C)CN(C)CCC(c2ccccc2)c2ccccc2)C1c1cccc([N+](=O)[O-])c1 (stereo not given) |  | inactive |
| COC1CCC=CO1 (stereo not given) |  | inactive |
| CC(=O)NNC(C)=O |  | inactive |
| C=CC(=O)O |  | inactive |
| CCCCCc1ccco1 |  | inactive |
| O=C(O)c1cccc(C[C@@H]2COc3ccc(OCc4nc5cc(F)ccc5s4)cc3[C@@H]2O)c1 |  | inactive |
| CC[C@H]1OC(=O)[C@H](C)[C@@H](O[C@H]2C[C@@](C)(OC)[C@@H](O)[C@H](C)O2)[C@H](C)[C@@H](O[C@@H]2O[C@H](C)C[C@H](N(C)C)[C@H]2O)[C@](C)(O)C[C@@H](C)/C(=N\OCOCCOC)[C@H](C)[C@@H](O)[C@]1(C)O |  | inactive |
| CN1C(CSCC(F)(F)F)Nc2cc(Cl)c(S(N)(=O)=O)cc2S1(=O)=O (stereo not given) |  | inactive |
| CC(=O)Oc1cccc(O)c1 |  | inactive |
| COc1ccc(-c2cc(C(F)F)nn2-c2ccc(S(N)(=O)=O)cc2)cc1F |  | inactive |
